Measurements as given in PubChem BioAssay.
Values without a mark were called inactive. No rule for the calls is given here.

These compounds were tested against Pantothenate synthetase (Mycobacterium tuberculosis (strain ATCC 25618 / H37Rv)) (UniProt P9WIL5) (assay: Recombinant Mtb pantothenate synthetase (PanC) inhibitors, coupled enzyme, confirmatory (AID 375;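 also: 0% = full reaction with vehicle and 100% = no enzyme background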)). Settings: coupled enzyme assay; at 10 µM, stronger effect = higher value.
Chain of Pantothenate synthetase (Mycobacterium tuberculosis (strain ATCC 25618 / H37Rv)) (P9WIL5 whole entry, looked up): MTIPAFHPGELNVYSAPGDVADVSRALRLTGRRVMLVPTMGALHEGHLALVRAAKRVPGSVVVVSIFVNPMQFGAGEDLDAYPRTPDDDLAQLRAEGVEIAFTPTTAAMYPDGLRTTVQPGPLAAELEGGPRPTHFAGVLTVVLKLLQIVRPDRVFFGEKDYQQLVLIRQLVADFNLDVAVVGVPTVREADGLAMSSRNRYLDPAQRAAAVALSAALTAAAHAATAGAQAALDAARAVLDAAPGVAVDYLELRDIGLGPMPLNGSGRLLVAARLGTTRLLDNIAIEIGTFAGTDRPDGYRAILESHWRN

Compound | inhibition [%]
COC(=O)c1c(N)n(-c2cc(OC)cc(OC)c2)c2nc3ccccc3nc12 | 1
NC(=O)c1oc2ccc(Cl)cc2c1NC(=O)CN1CCOCC1 | 1
Cc1c(C(=O)OC2CCC(C)CC2)[nH]c2c1C(=O)CCC2 (stereo not given) | 2
COC(=O)CSc1nnc(-c2cccs2)n1-c1ccc(Cl)cc1 | 4
COc1ccc(C(=O)NCCn2ccc3ccccc32)c(OC)c1 | 5
Brc1ccccc1-c1nc(-c2ccccc2)no1 | 0
COc1ccccc1OCCn1c(=O)sc2ccccc21 | 0
CCCCn1c(SCc2cccnc2)nc2c1c(=O)n(C)c(=O)n2C | 0
COc1ccccc1CN1CC(C(=O)NCc2cccnc2)CC1=O (stereo not given) | 2
CCC1(c2ccc(F)cc2)NC(=O)N(CC(=O)c2ccc[nH]2)C1=O (stereo not given) | 0
CCc1ccc2oc(-c3cc(N)ccc3Cl)nc2c1 | 2
COc1ccccc1N(CC(=O)NC1CCCC1)C(=O)CCC(=O)Nc1cc(C)on1 | 0
O=C(OCCN=C1NS(=O)(=O)c2ccccc21)C1CC(=O)N(c2ccc(Cl)cc2)C1 (stereo not given) | 0
N#Cc1nc(-c2ccccc2Cl)oc1N1CCOCC1 | 0
O=C(NCCN1CCOCC1)c1ccc2c(c1)N(Cc1ccccc1F)C(=O)CS2 | 0
CC(=O)N1CCN=C1SCc1ccc(Br)cc1 | 4
Cc1nc2ccc(CCO)cc2s1 | 0
COc1ccc2nc(NC(=O)C(NS(=O)(=O)c3cccs3)C(C)C)sc2c1 (stereo not given) | 0
Cc1ccc2nc(-c3ccc4c(c3)OCCO4)cc(C(=O)O)c2c1 | 0
COc1ccc(-n2ncc3c(NCc4ccc5c(c4)OCO5)ncnc32)cc1 | 0

Compound | inhibition [%]
CC(=O)N1CCc2cc(S(=O)(=O)CCC(=O)N3CCN(c4ccccn4)CC3)ccc21 | 11
CC(C)Sc1nc2c(c(=O)n1-c1ccc(F)cc1)SCC2 | 1
O=C(NCCc1ccccn1)c1ccc(COc2ccccc2)o1 | 0
CC(C)CC(OC(=O)c1cccs1)C(=O)NCc1ccco1 (stereo not given) | 0
CCCCNC(=O)c1c(C)cc(=O)oc1C | 9
CCN(CC)C1CCCCC1NS(=O)(=O)c1ccc(Cl)cc1 (stereo not given) | 0
Cn1c(=O)[nH]c(=O)c2[nH]c(CN3CCN(C(=O)c4ccco4)CC3)nc21 | 0
CN(C)CCCOC(=O)CCc1ccccc1 | 0
CSc1ccccc1NS(=O)(=O)c1ccccc1 | 3
COc1ccccc1C(=O)NCC(=O)Nc1ccccc1 | 0
CCOC(OCC)P(=O)(C(C)C)C(C)C | 0
COc1ccc(C2CC(c3ccc(OC)cc3)n3nc(N)nc3N2)cc1 (stereo not given) | 0
CCOC(=O)c1c2n(c3ccc(O)cc13)CCCCC2 | 0
O=C(CN1C(=O)NC2(CCCCCC2)C1=O)N1CCC(Cc2ccccc2)CC1 | 2
Cc1ccc(S(=O)(=O)CCC(=O)Nc2ccc3c(c2)OCO3)cc1 | 6
Cc1ccc(-n2nc(C(=O)N3CCN(C)CC3)c3c4ccccc4n(C)c3c2=O)cc1 | 0
Cn1c(=O)[nH]c(=O)c2c1ncn2CCN1CCOCC1 | 0
COCCN1Cc2cccc(C(=O)Nc3cccnc3)c2C1=O | 1
CC(OC(=O)CNC(=O)C12CC3CC(CC(C3)C1)C2)C(=O)Nc1ccc(N2CCOCC2)cc1 (stereo not given) | 0
CCCOc1cccc(-c2nnc(N)s2)c1 | 0
